Measured values reported in PubChem BioAssay AID2544 (Sanford-Burnham Center for Chemical Genomics, 2010).
In all, about 330,000 compounds went through this assay and about 390 (0.12%) were called active. This is one part of a sample in which actives are shown more often than they occur.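 Rule for the calls: active = inhibition reaching a set limit with compound at 10 µM in the primary screen (cut at about 35% in these data); inactive = the rest.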

Molecular target: Intestinal-type alkaline phosphatase (Homo sapiens) (UniProt P09923)
Assay: blockers of intestinal alkaline phosphatase activity – biochemical, luminescence, uHTS, primary screen (AID 2544);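 note: plate controls were DMSO wells with enzyme for no effect and no-enzyme buffer wells for full effect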
Settings: purified IAP, CDP-Star luminescence, 30 min; at 10 µM; stronger effect = higher value

Sequence of Intestinal-type alkaline phosphatase (Homo sapiens) (P09923 whole entry, looked up): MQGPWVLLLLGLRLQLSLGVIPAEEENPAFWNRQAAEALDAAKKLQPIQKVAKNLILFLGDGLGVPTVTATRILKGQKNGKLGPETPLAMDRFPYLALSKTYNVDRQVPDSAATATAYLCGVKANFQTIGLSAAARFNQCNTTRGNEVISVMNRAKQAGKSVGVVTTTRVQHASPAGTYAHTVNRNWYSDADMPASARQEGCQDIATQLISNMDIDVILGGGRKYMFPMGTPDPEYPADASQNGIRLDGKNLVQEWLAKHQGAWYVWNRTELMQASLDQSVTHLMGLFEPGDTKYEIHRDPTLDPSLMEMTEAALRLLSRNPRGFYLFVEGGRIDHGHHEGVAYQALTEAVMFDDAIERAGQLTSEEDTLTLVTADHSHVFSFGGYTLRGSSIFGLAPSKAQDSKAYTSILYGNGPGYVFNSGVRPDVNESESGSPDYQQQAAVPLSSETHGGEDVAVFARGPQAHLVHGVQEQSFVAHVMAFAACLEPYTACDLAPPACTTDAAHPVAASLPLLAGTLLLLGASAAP

SMILES | inhibition
CN(c1ccccc1)c1ccc([N+](=O)[O-])c2nonc12 | 45.8% (active)
CCN(CC)c1ccc([N+](=O)[O-])c2cccnc12 | 26.2% (inactive)
COc1ccc(NC(=O)c2cn(CCC#N)nc2-c2ccc([N+](=O)[O-])cc2)cc1 | 1.2% (inactive)
COc1ccc(-n2c(O)c(C(C)=Nc3ccc4c(c3)CCC4)c(=O)[nH]c2=O)cc1 | -16.1% (inactive)
O=C(OCCN1CCOCC1)C1(c2ccccc2)CCCC1 | -11.7% (inactive)
COc1ccccc1N=Nc1c(O)[nH]c(=S)[nH]c1=O | 37.5% (active)
Cc1ccc2c(c1)=C/C(=C\c1c(O)[nH]c(=O)[nH]c1=O)C(=O)N=2 | -9.3% (inactive)
O=C1N=c2ccccc2=C/C1=C\c1c(O)[nH]c(=S)[nH]c1=O | -13% (inactive)
CCOCCc1c(O)[nH]c(=S)[nH]c1=O | 7.2% (inactive)
Cc1ccc2c(c1)C1CN(C)CCC1N2C(=O)Cn1nnc(-c2ccccc2F)n1 (stereo not given) | -5.5% (inactive)
